From PubChem BioAssay
PNC assembly inh – inhibitors of perinucleolar compartment assembly; PC3M PTB-GFP, PNC prevalence imaging, 16 h; stronger effect = lower value; activity change (PNC), negative = inhibition, % at 10 µM; 140,000 compounds, 3.1% hits;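 active = readout at or below -70, meaning at least 70% loss of cells showing the perinucleolar compartment, a nuclear body marking cancer cells; inconclusive = readout between -30 and a set limit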;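 also: plate controls were DMSO wells for no effect and camptothecin positive control wells for full effect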
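Compounds are pinned in duplicate onto adhered PC3M cells stably expressing GFP-tagged PTB and incubated 16 h at 37 C. Cells are then fixed, nuclei stained with Hoechst, and PNC-positive cells counted.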
HPGD inh – blocks human HPGD enzyme activity | P15428 | purified HPGD, NADH fluorescence kinetic, PGE2 substrate | Potency, µM, without a hit: at the top dose activity change, negative = inhibition, actives largely listed as inhibitors | 150,000 compounds, 4.3% hits | AID 894; also: potency is read from the fitted curve at half-maximal effect
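NADH formation kinetics: reaction with 30 uM PGE2 and 1 mM NAD+ (final), 20 nM enzyme, Tris-HCl pH 8 with Tween 20, after 15 min compound preincubation at room temperature. Fluorescence change, last versus first of five reads.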
ALDH1A1 block – inhibitors of human aldehyde dehydrogenase 1A1. Potency, µM (series often up to 75.3 µM), for the others: at the highest dose activity, negative = inhibition, actives largely listed as inhibitors. Purified ALDH1A1, NADH fluorescence, propionaldehyde substrate. AID 1030. 220,000 compounds, 7.3% hits;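 also: potency is read from the fitted curve at half-maximal effect; plate controls were no enzyme wells and a reference inhibitor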
Target sequence (P00352 whole entry, looked up): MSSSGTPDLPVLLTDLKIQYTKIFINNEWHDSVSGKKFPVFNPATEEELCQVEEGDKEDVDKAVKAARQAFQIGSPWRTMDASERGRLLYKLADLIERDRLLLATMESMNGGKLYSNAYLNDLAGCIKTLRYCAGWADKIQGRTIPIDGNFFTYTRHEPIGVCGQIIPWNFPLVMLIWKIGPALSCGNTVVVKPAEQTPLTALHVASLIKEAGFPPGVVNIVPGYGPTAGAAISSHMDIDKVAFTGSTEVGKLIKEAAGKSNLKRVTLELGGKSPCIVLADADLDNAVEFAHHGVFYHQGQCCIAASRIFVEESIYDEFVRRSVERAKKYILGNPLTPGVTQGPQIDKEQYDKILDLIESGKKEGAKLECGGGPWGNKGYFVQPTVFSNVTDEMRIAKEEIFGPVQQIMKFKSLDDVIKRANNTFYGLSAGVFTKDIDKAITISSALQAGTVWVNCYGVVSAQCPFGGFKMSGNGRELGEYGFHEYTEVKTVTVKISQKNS
Active calls of the source: *; u = inconclusive; x = not tested or not shown; ! = a repeat was not active; [ ] = another dose, or the depositor's remark. A selection: hits, their analogues and other compounds. The true share with any hit is near 11%. Unless noted, calls follow the shape of the dose curve; as a rule, active = well fitted inhibition curve with a large enough effect (not every such curve was filed as active); inconclusive = small, poorly fitted or top-dose-only effect, or another doubt; inactive = no such curve, though single readings can be large or run the other way. Unless noted, % is scaled to controls: 0 for no effect and ±100 for the full control effect.

SMILES	PNC assembly inh	HPGD inh	ALDH1A1 block
C=CC(N)=O	x	-3.1%	24.8%
CCOC(=O)C1CCN(/C=C2/C(=O)NC(=S)N(c3cccc(OC)c3)C2=O)CC1	x	x	0.0%
C=CCOC(=O)C1=C(C)OC(N)=C(C(=O)OCC)C12C(=O)N(CC(N)=O)c1ccccc12 (configuration not stated)	u	-11.1%	-6.6%
CC1CC(O)[C@]2(O)[C@]13CC(=O)OC[C@@]2(C)[C@@](C)(O)C(=O)C3 (some centres not stated)	x	-4.2%	-2.4%
COC(=O)[C@@H]1C[C@@]2(O)[C@@H](O)[C@@H](O)[C@@H](O)C[C@H]2N1Cc1cccnc1	x	-0.3%	-6.8%
CCC(=Nc1cc(OC)ccc1OC)c1c(O)[nH]c(=O)[nH]c1=O	48.3	25.1µM*	u
Cc1cccc(N2C(=O)NC(=O)/C(=C\c3ccc4c(c3)CCCN4Cc3ccccc3)C2=O)c1	-2.3	7.08µM*	0.178µM*
Brc1c(NC2=NCCN2)ccc2nccnc12	-9.9	22.4µM*!	15.8µM*!
CN1C(=O)NC(c2cccc(O)c2)C(C(=O)c2cccs2)C1(O)C(F)(F)F (configuration not stated)	2.0	-6.7%	0.794µM*
CCNC(=O)O/N=C(\C)c1sc(-c2ccccc2)nc1C	76.4	u	u
c1ccc2c(c1)CC1CNCc3cccc(c31)S2 (configuration not stated)	-116.9*	-1.7%	0.9%
S=c1[nH]nc(C2CC2)n1Cc1ccccc1	x	x	14.1µM*
CN1C(=O)C(=Cc2ccc(N3CCOCC3)o2)C(=O)N(C)C1=O	-23.6	15.8µM*	6.2%
CN1C(=O)C(=Cc2ccccc2Oc2ccc(Cl)c(F)c2)C(=O)N(C)C1=O	31.6	11.2µM*	u
CCOc1ccc(N2C(=O)/C(=C\c3cccs3)C(=O)NC2=S)cc1	x	x	17.8µM*
COc1ccc(OP(=O)(Nc2ccccc2)Nc2ccccc2)cc1	40.4	14.1µM*	4.0%
O=C1NC(=O)C(=Cc2ccsc2)C(=O)N1	x	x	-2.6%
CCn1ccnc1CN1CCCC(C(=O)c2cc(C)c(OC)c(C)c2)C1 (configuration not stated)	x	x	-4.8%
CC(C)CCNC(=O)c1cc(C(=O)c2cc(Br)ccc2O)cn(CCC(C)C)c1=O	x	x	-4.3%
c1ccc(C(c2ccccc2)N2CCN(c3ccc4ccccc4n3)CC2)cc1	41.8	u	u
N#CC(c1ccc(Cl)cc1)N1CCOCC1 (configuration not stated)	x	x	21.9%
CC1(C)CSC(Nc2ccc(F)c(Cl)c2)=N1	6.3	-14.2%	19.7%
COc1ccc(CN2CCCCC2c2cccnc2)cc1C (configuration not stated)	34.5	-12.1%	2.2%
O=C(c1cc(F)ccc1F)C1CCCN(Cc2ccc3nonc3c2)C1 (configuration not stated)	x	x	-14.6%
CCCC(C)C1C(C#N)=C(N)Oc2c1c(=O)oc1ccccc21 (configuration not stated)	12.6	u	-2.2%
SMILES	PNC assembly inh	HPGD inh	ALDH1A1 block
C=CCOC(=O)C1=C(C)OC(N)=C(C#N)[C@@]12C(=O)N(CC(N)=O)c1ccccc12	27.7	x	9.6%
O=C(N/N=C/C1C(=O)NC(=S)N(c2ccccc2)C1=O)c1cc(Br)c(O)c(Br)c1 (configuration not stated)	x	x	12.6µM*
CC(C)(C)c1cc(O)ccc1O	x	-2.4%	3.55µM*
O=C(c1ccncc1)N1CCC[C@@]2(CCN(Cc3nccs3)C2)C1	x	-17.3%	3.8%
Cn1nc(-c2ccc(OCC(=O)N3CCN(Cc4ccccc4)CC3)cc2)c2ccccc2c1=O	18.0	-23.8%	-15.5%
N#CC(c1ccc(O)cc1)N1CCCCC1 (configuration not stated)	64.0	-17.0%	4.47µM*
CCC(C)C(=O)OC1C(O)C2C(CN3CC(C)CCC3[C@]2(C)O)C2C[C@]34O[C@@]5(O)C(OC(=O)C(C)(O)CC)CCC3(C)C5C(OC(C)=O)C(OC(C)=O)C4[C@@]21O (some centres not stated)	x	-1.8%	13.6%
Clc1ccccc1-c1cncnc1NCCc1cnc[nH]1	x	x	5.7%
Cc1cccc(C(=O)Nc2ccc(Cl)cc2C(=O)c2ccccc2)c1	u	-15.2%	-7.4%
O=[N+]([O-])OC1CO[C@H]2C(O[N+](=O)[O-])COC12 (some centres not stated)	x	-8.1%	-9.1%
O=C1CCCCC1	x	-7.8%	u
O=C1NC(=O)N(Cc2ccco2)C(=O)/C1=C/c1cccn1CCOc1ccccc1Cl	-4.3	28.2µM*	-4.3%
Cc1ccc(N2C(=O)NC(=O)/C(=C/c3cnn(-c4ccc(C)cc4)c3)C2=O)cc1	u	u	2.51µM*
CO[C@H]1[C@H](O)[C@H](O[C@@H]2[C@H](Oc3cccc4c(O)c5c(=O)oc6ccc(C)c7c(=O)oc(c34)c5c67)O[C@@H](C)[C@H](O)[C@H]2O)O[C@@H](C)[C@@H]1O	x	-2.5%	-11.6%[13.5 µM]
CC(C)CC(CN)CC(=O)O (configuration not stated)	x	-9.2%	3.8%
O=C1NC(=S)N(c2ccccc2F)C(=O)/C1=C\c1cccs1	18.4	7.94µM*	20µM*
CC([C@H](O)c1ccccc1)N(C)C (some centres not stated)	x	-1.1%	20µM*
O=C(O)Cn1cc(C(=O)c2ccccc2)c2ccccc21	42.3	-10.6%	-0.1%
CSc1nc(N)c(N=Nc2ccc([As](=O)(O)O)cc2)c(=O)[nH]1	x	x	8.91µM*
O=C(Nc1cccc(Cl)c1)OC1CN2CCC1CC2 (configuration not stated)	x	x	11.7%
C=Cc1ccccc1	x	-4.0%	u
COc1cc(C=C2C(=O)NC(=O)NC2=O)ccc1O	x	x	18.9µM*
CCC(=NCc1ccc2c(c1)OCO2)c1c(O)n(C2CCCCC2)c(=O)[nH]c1=O	-83.2*	-29.1%	12.6µM*
CCC(=O)O[C@@](Cc1ccccc1)(c1ccccc1)[C@@H](C)CN(C)C	x	-7.3%	0.4%[20.9 µM]
COc1ccc2c(c1)/C(=C/c1cnc[nH]1)C(=O)N2	x	-7.4%	3.7%
SMILES	PNC assembly inh	HPGD inh	ALDH1A1 block
C[C@@H]1O[C@H](OC2[C@@H](O)[C@H](O)C(O)[C@H](O)[C@H]2O)[C@@H](N)C[C@@H]1N=C(N)C(=O)O (some centres not stated)	x	-0.9%	-9.8%[13.5 µM]
Cc1ccc(N2C(=O)NC(=O)/C(=C\c3cnc(-c4ccccc4)nc3)C2=O)cc1	13.4	u	8.91µM*
CC1=NN(c2ccccc2)C(=O)/C1=C/c1c(O)[nH]c(=S)[nH]c1=O	31.3	20µM*	u
Fc1ccccc1CNC1CN2CCC1CC2 (configuration not stated)	x	x	4.3%
CCCC1C(C#N)=C(N)Oc2c1c(=O)oc1ccccc21 (configuration not stated)	-97.8*	-4.7%	3.3%
COc1cc(OC)cc(C(=O)N2CCC(N3CCN(c4ccccc4)CC3)CC2)c1	u	-2.5%	u
CCN=C=NCCCN(C)C	x	-0.1%	-0.8%[13.5 µM]
CN1C(=O)C(=Cc2ccc(-c3cccc(Cl)c3)o2)C(=O)N(C)C1=O	-7.5	7.94µM*	u
c1ccc2cc3c(cc2c1)-c1cccc2cccc-3c12	x	45.6%	u
O=[As](O)(O)c1ccc2nc3cc([As](=O)(O)O)ccc3nc2c1	x	-6.2%	2.7%[13.5 µM]
O=C(COc1ccc(S(=O)(=O)N2CCOCC2)cc1)N1CCN(Cc2ccc3c(c2)OCO3)CC1	u	-3.1%	3.8%
